{"source": "PubChem BioAssay AID651661", "about": "(Broad Institute, 2012)", "note": "The campaign covered roughly 350,000 compounds. About 2,300 (0.66%) were called active. The list comes from a sample in which actives are over-represented; it also holds similar structures and randomly drawn compounds. A number with no mark means an inactive call.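 The calls were made as follows: active = mean inhibition of at least 50% after viability correction, with every replicate also passing that limit; inconclusive = mean reaches 50% but only one of two replicates passes; inactive = the rest.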"}
{"test": "EWS/Fli-driven NR0B1 reporter inhibitors, primary screen, A673 cells, NR0B1 luciferase, luminescence, MLPCN library (AID 651661);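 also: firefly luciferase signal divided by Alamar Blue viability fluorescence both relative to DMSO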", "conditions": "viability-normalised, at 12.6 µM, active compounds read high"}
{"compound": "Cc1cc(C)cc(NS(=O)(=O)Cc2ccccc2)c1", "inhibition": "-2.06%"}
{"compound": "CCC(=O)N(C)C[C@H]1Oc2cc(C#CCOC)ccc2S(=O)(=O)N([C@H](C)CO)C[C@H]1C", "inhibition": "-9.57%"}
{"compound": "CO[C@H]1CN(C)C(=O)c2ccc(NC(=O)NC(C)C)cc2OC[C@@H](C)N(C(=O)CN(C)C)C[C@H]1C", "inhibition": "8.16%"}
{"compound": "COc1cc2[nH]c(=S)n(Cc3ccc(F)cc3)c(=O)c2cc1OC", "inhibition": "11.2%"}
{"compound": "C[C@H](CO)N1C[C@H](C)[C@@H](CN(C)Cc2ccc(-c3ccccc3)cc2)Oc2ccc(NC(=O)CCC(F)(F)F)cc2CC1=O", "inhibition": "72.1% (active)"}
{"compound": "CCOc1ccc(C(=O)Nc2ccc(CN3CCOCC3)cc2)cc1Cl", "inhibition": "-7.97%"}
{"compound": "Clc1ccc(Nc2ccc3ccccc3n2)cc1", "inhibition": "-53.3%"}
{"compound": "O=C(C[C@H]1C[C@H]2c3cc(NC(=O)NC4CCCC4)ccc3O[C@H]2[C@H](CO)O1)NCCc1ccccc1", "inhibition": "-0.115%"}
{"compound": "C[C@H](CO)N1C[C@H](C)[C@H](CN(C)CC2CCCCC2)OCCCC[C@H](C)Oc2ccc(NS(=O)(=O)c3ccc(F)cc3)cc2C1=O", "inhibition": "-7.04%"}
{"compound": "OCCN1CCN(C(=S)c2ccc(-c3ccccc3)cc2)CC1", "inhibition": "69% (active)"}
{"compound": "CO[C@@H]1CN(C)C(=O)c2cc(NC(=O)C3CC3)ccc2OC[C@@H](C)N(C(=O)c2ccncc2)C[C@H]1C", "inhibition": "2.15%"}
{"compound": "Cc1nnc(NC(=O)C(c2ccccc2)c2ccccc2)s1", "inhibition": "11.8%"}
{"compound": "C[C@H](CO)N1C[C@H](C)[C@H](CN(C)CC2CCCCC2)Oc2ccc(NC(=O)CCCCCC(=O)Nc3ccccc3N)cc2CC1=O", "inhibition": "51.8% (active)"}
{"compound": "O=C(Cc1ccccn1)N1CC(=O)N2[C@H](CO)[C@H](c3ccc(C#CCC4CCCC4)cc3)[C@@H]2C1", "inhibition": "-3.29%"}
{"compound": "COc1cc(Cn2c3ccc(NC(=O)CC(C)c4ccccc4)cc3c(=O)n2C)ccc1F", "note": "(stereo not given)", "inhibition": "11%"}
{"compound": "C[C@H](CO)N1C[C@H](C)[C@@H](CN(C)CC2CC2)Oc2ccc(NS(=O)(=O)c3cn(C)cn3)cc2CC1=O", "inhibition": "-13.9%"}
{"compound": "COC(=O)C1=C(C)N(Cc2ccc(C(F)(F)F)cc2)C(=NCc2ccccc2)NC1c1ccccc1C(F)(F)F", "note": "(stereo not given)", "inhibition": "25.1%"}
{"compound": "CCS(=O)(=O)N1CC2(CN(C(=O)c3ccc(F)cc3)[C@H](CO)c3c2c2ccc(OC)cc2n3C)C1", "inhibition": "-3.98%"}
{"compound": "Cc1ccccc1S(=O)(=O)Nc1ccc2c(c1)C(=O)N(C)[C@@H]1CC[C@@H](CC(=O)O)O[C@@H]1CO2", "inhibition": "2.06%"}
{"compound": "C[C@@H]1CCCCO[C@@H](CN(C)Cc2ccncc2)[C@H](C)CN([C@H](C)CO)C(=O)c2cc(NC(=O)CCC(F)(F)F)ccc2O1", "inhibition": "-2.85%"}
{"compound": "C[C@H](CO)N1C[C@H](C)[C@@H](CN(C)Cc2ccc(Cl)c(Cl)c2)Oc2ccc(NC(=O)Nc3ccc(C(F)(F)F)cc3)cc2CC1=O", "inhibition": "72.5% (active)"}
{"compound": "O=C(C1CCCC1)N1CC(=O)N2[C@H](CO)[C@H](c3ccc(Br)cc3)[C@H]2C1", "inhibition": "-4.8%"}
{"compound": "COc1ccc2c3c(n(C)c2c1)[C@H](CO)N(S(=O)(=O)c1ccc(C)cc1)CC31CN(C(=O)c2ccccn2)C1", "inhibition": "-3.69%"}
{"compound": "O=[N+]([O-])/C=C/c1ccc2c(ccn2Cc2ccccc2)c1", "inhibition": "68.6% (active)"}
{"compound": "C[C@@H]1CN([C@@H](C)CO)C(=O)Cc2cc(NC(=O)CCCN(C)C)ccc2O[C@@H]1CN(C)Cc1ccc(-c2ccccc2)cc1", "inhibition": "17.3%"}
{"compound": "Cc1noc(C)c1NC(=O)N(C)C[C@@H]1Oc2ccc(NC(=O)CCN3CCOCC3)cc2CC(=O)N([C@H](C)CO)C[C@@H]1C", "inhibition": "-3.43%"}
{"compound": "CC(C)NC(=O)N(C)C[C@H]1Oc2ccc(NC(=O)CCCCCC(=O)Nc3ccccc3N)cc2CC(=O)N([C@@H](C)CO)C[C@H]1C", "inhibition": "-5.03%"}
{"compound": "O=C(CCc1ccccc1Cl)Nc1ccc(S(=O)(=O)Nc2nccs2)cc1", "inhibition": "8.82%"}
{"compound": "Cc1ccc(S(=O)(=O)Nc2ccc3c(c2)C(=O)N([C@@H](C)CO)C[C@@H](C)[C@@H](CN(C)Cc2ccc(C(=O)Nc4ccccc4N)cc2)O3)cc1", "inhibition": "51.7% (active)"}
{"compound": "C[C@H]1CN([C@@H](C)CO)C(=O)c2cc(/C=C/c3ccccc3)cnc2O[C@@H]1CN(C)C(=O)NC1CCCCC1", "inhibition": "-13.4%"}
{"compound": "C[C@@H]1CCCCO[C@H](CN(C)CC2CCCCC2)[C@H](C)CN([C@H](C)CO)C(=O)c2cc(NC(=O)Nc3ccc(F)cc3)ccc2O1", "inhibition": "-1.9%"}
{"compound": "COC(=O)Cc1[nH]n(-c2nc3ccccc3s2)c(=O)c1C(C)=Nc1ccc(OC)cc1", "inhibition": "67.1% (active)"}
{"compound": "Cc1cccc(NC(=O)c2nc(S(=O)(=O)Cc3ccccc3)ncc2Cl)c1", "inhibition": "56.5% (active)"}
{"compound": "COc1ccc(-c2nc3ccc(Br)cn3c2Cc2ccc(C)cc2)cc1OC", "inhibition": "-33.3%"}
{"compound": "COc1ccc2c3c([nH]c2c1)[C@H](CO)N(S(=O)(=O)c1cn(C)cn1)CC31CCN(CC2CC2)CC1", "inhibition": "-3.8%"}
{"compound": "C#CCNc1ccc(C(=O)OCC)cc1", "inhibition": "-46.2%"}
{"compound": "Clc1cccc(-c2nc(NCC3CCCO3)c3ccccc3n2)c1", "note": "(stereo not given)", "inhibition": "15.1%"}
{"compound": "CC(C)OC(=O)c1ccc(NCc2cc(O)ccc2O)cc1Cl", "inhibition": "59.4% (active)"}
{"compound": "COc1ccc(CNS(=O)(=O)c2cc(Br)ccc2Br)cc1", "inhibition": "-12%"}
{"compound": "CO[C@@H]1CN(C)C(=O)c2cc(NC(=O)c3ccc(F)cc3)ccc2OC[C@H](C)N(C(=O)CN(C)C)C[C@H]1C", "inhibition": "1.32%"}
{"compound": "O=C(Nc1ccc(F)cc1)c1ccc(S(=O)(=O)NCc2cccnc2)cc1", "inhibition": "14.9%"}
{"compound": "C[C@@H](NC(=O)C[C@H]1C[C@@H]2c3cc(NC(=O)c4ccc5c(c4)OCO5)ccc3O[C@@H]2[C@@H](CO)O1)c1ccccc1", "inhibition": "2.79%"}
{"compound": "COCC(=O)Nc1ccc2c(c1)OC[C@H](C)NC[C@H](C)[C@H](OC)CN(C)C2=O", "inhibition": "-2.88%"}
{"compound": "COc1cccc(/C=C2\\SC(=S)N(CCCC(=O)N3CCOCC3)C2=O)c1", "inhibition": "-15.9%"}
{"compound": "CC=Cc1ccc2n(c1=O)C[C@@H]1[C@@H](CO)[C@H](C(=O)N(C)C)N(CC3CCOCC3)[C@H]21", "note": "(mixture of isomers)", "inhibition": "-1.84%"}
{"compound": "CCc1nc2ccccc2c(C(=O)NCc2ccc(OC)cc2)c1C", "inhibition": "22.9%"}
{"compound": "C[C@@H]1CN([C@@H](C)CO)S(=O)(=O)c2ccc(C#Cc3ccccc3)cc2O[C@@H]1CN(C)C(=O)Nc1ccccc1", "inhibition": "11%"}
{"compound": "COc1ccc(S(=O)(=O)N(C)C[C@@H]2Oc3ccc(NC(=O)C4CC4)cc3CC(=O)N([C@@H](C)CO)C[C@H]2C)cc1", "inhibition": "-1.28%"}
{"compound": "CC(=O)N(C)C[C@H]1Oc2ncc(C#Cc3ccccn3)cc2C(=O)N([C@H](C)CO)C[C@@H]1C", "inhibition": "1.56%"}
{"compound": "O=C(NC[C@H]1CC[C@H]2[C@H](CN2Cc2cccc(Cl)c2)O1)C1CC1", "inhibition": "5.25%"}
{"compound": "Cc1ccccc1S(=O)(=O)N1C[C@@H]2N[C@H](C1)C2c1ccc(-c2cccc(C(=O)N(C)C)c2)cc1", "note": "(stereo not given in full)", "inhibition": "-5.91%"}
{"compound": "O=C1C=CC(=O)N1c1ccc(N2CCCCC2)cc1", "inhibition": "70% (active)"}
{"compound": "C[C@@H]1CN([C@@H](C)CO)C(=O)c2cc(-c3ccncc3)cnc2O[C@@H]1CN(C)C(=O)C1CCCCC1", "inhibition": "-4.18%"}
{"compound": "COc1ccc(-c2nc(CCNC(=O)c3ccc(Br)o3)cs2)cc1", "inhibition": "-1.15%"}
{"compound": "O=C(C[C@@H]1C[C@@H]2c3cc(NS(=O)(=O)c4ccc(F)cc4)ccc3O[C@@H]2[C@@H](CO)O1)N1CCOCC1", "inhibition": "-1.95%"}
{"compound": "CCS(=O)(=O)N1[C@H](CO)[C@@H](c2ccccc2)C12CN(C(=O)c1ccccc1F)C2", "inhibition": "8.71%"}
{"compound": "CCN(CC)CCNC(=O)c1ccc(NC(=O)c2cc(-c3ccncc3)nc3ccccc23)cc1", "inhibition": "8.49%"}
{"compound": "C[C@@H]1CN([C@H](C)CO)C(=O)c2cc(NC(=O)C3CCCCC3)ccc2O[C@@H]1CN(C)CC1CCCCC1", "inhibition": "1.73%"}
{"compound": "C[C@H]1CN([C@@H](C)CO)C(=O)c2cccc(NC(=O)Nc3ccc(C(F)(F)F)cc3)c2O[C@H]1CN(C)C(=O)NC1CCCCC1", "inhibition": "56.1% (active)"}
{"compound": "COc1ccccc1S(=O)(=O)N[C@@H]1CC[C@H](CCn2cc(C3CCCC3)nn2)O[C@H]1CO", "inhibition": "-6.51%"}
{"compound": "CCNC(=O)C[C@@H]1CC[C@@H]2[C@@H](COc3ccc(NC(=O)Nc4ccccc4F)cc3C(=O)N2C)O1", "inhibition": "-3.28%"}
{"compound": "CO[C@@H]1CN(C)C(=O)c2ccc(NC(=O)c3ccc(F)cc3)cc2OC[C@H](C)N(C)C[C@H]1C", "inhibition": "4.5%"}
{"compound": "O=C(C1CC1)N1CC(=O)N2[C@H](CO)[C@@H](c3ccc(-c4ccccc4F)cc3)[C@@H]2C1", "inhibition": "-0.073%"}
{"compound": "C[C@@H]1CN([C@H](C)CO)C(=O)Cc2cc(NC(=O)Nc3ccccc3)ccc2O[C@H]1CN(C)Cc1ccc(Cl)c(Cl)c1", "inhibition": "9.7%"}
{"compound": "COc1ccc(-c2nc3c(s2)CCc2onc(-c4ccc(OC)cc4)c2-3)cc1", "inhibition": "65.6% (active)"}
{"compound": "O=C(NCC[C@H]1CC[C@@H](NS(=O)(=O)c2cccc(Cl)c2)[C@@H](CO)O1)c1cnccn1", "inhibition": "-2.88%"}
{"compound": "COC(=O)C(CC#Cc1ccc2c(c1)[C@]1(C(=O)N2)[C@H](c2ccccc2OCCO)N2[C@H](c3ccccc3)[C@H](c3ccccc3)OC(=O)[C@H]2[C@@H]1C(N)=O)C(=O)OC", "inhibition": "70.7% (active)"}
{"compound": "COC(=O)C[C@H]1CC[C@H]2[C@@H](COc3ccc(NC(=O)Nc4cccc(F)c4)cc3C(=O)N2C)O1", "inhibition": "-0.36%"}
{"compound": "C[C@@H]1CN([C@@H](C)CO)C(=O)c2cc(NS(=O)(=O)c3ccccc3)ccc2O[C@@H]1CN(C)Cc1ccc(C(=O)Nc2ccccc2N)cc1", "inhibition": "57.5% (active)"}
{"compound": "C[C@H](CO)N1C[C@H](C)[C@@H](CN(C)S(=O)(=O)c2cn(C)cn2)OCCCC[C@H](C)Oc2ccc(NC(=O)Cc3ccccc3)cc2C1=O", "inhibition": "2.69%"}
